Laboratory results published in the supplement of paper PMC13380429.

Tested on: Vero E6 infected with SARS-CoV-2
Assay: inhibition of SARS-CoV-2 cytopathic effect; higher = more antiviral protection, active = above 15
Conditions: 48 h

Measured: inhibition of SARS-CoV-2 cytopathic effect

N[C@H]1C[C@@H]1c1ccccc1 (racemic) [tranylcypromine]
inactive: 1 nM 0.8% | 8.33 nM -0.11% | 100 nM -0.1% | 833.33 nM 0.19% | 10000 nM 2.21%

CCNC(=O)N1CCN(CCCC(c2ccc(F)cc2)c2ccc(F)cc2)CC1 [amperozide]
inactive: 1 nM -5.99% | 8.33 nM -8.04% | 100 nM -8.94% | 833.33 nM -7.67% | 10000 nM -9.06%

CCCCOc1ccc(C(=O)Nc2ccc(F)cc2F)cc1
inactive: 1 nM -1.89% | 8.33 nM 2.63% | 100 nM -3.66% | 833.33 nM -1.37% | 10000 nM -1.07%

NS(=O)(=O)Cc1noc2ccccc12 [zonisamide]
inactive: 1 nM -1.19% | 8.33 nM -3.86% | 100 nM -0.76% | 833.33 nM 0.73% | 10000 nM -2.23%

NC(=O)c1ccc[n+]([C@@H]2O[C@H](COP(=O)([O-])OP(=O)(O)OC[C@H]3O[C@@H](n4cnc5c(N)ncnc54)[C@H](O)[C@@H]3O)[C@@H](O)[C@H]2O)c1 [nadide]
inactive: 1 nM -2.68% | 8.33 nM -2.65% | 100 nM -0.81% | 833.33 nM -0.61% | 10000 nM -0.54%

CC(C)(C)c1ccc(C(O)CCCN2CCC(C(O)(c3ccccc3)c3ccccc3)CC2)cc1 (stereo not given) [terfenadine]
inactive: 1 nM 1.94% | 8.33 nM -2.95% | 100 nM -0.52% | 833.33 nM -3.56% | 10000 nM -21.1%

CC(C)c1cc(C(C)C)c(CC(=O)NS(=O)(=O)Oc2c(C(C)C)cccc2C(C)C)c(C(C)C)c1 [avasimibe]
inactive: 1 nM -2.41% | 8.33 nM 1.3% | 100 nM -0.91% | 833.33 nM -2.68% | 10000 nM -1.52%
